From the OligoGym collection come the findings set out here.
Further: reference of the scale not given here.

One test concerns the target SRSF6. The test is described as follows: pooled miR-30 sensor sort-seq; sequence = guide strand. The settings on record: shRNA.
In the case of ATTTTTGAGGTCTACTTCGAGG, the sensor-assay potency score (higher = more potent) is -1.54.

With TAGATTTGCTCTTTGATCTAGA, the sensor-assay potency score (higher = more potent) is 0.174.

The sequence TTGATCTAGATTTCCTGCCTTT displayed a sensor-assay potency score (higher = more potent) of 0.199.

In turn, TTGAGCGAGATCTAGAACGGGA displayed a sensor-assay potency score (higher = more potent) of 0.0866.

In turn, TTGACTTTGAGCGAGATCTAGA showed a sensor-assay potency score (higher = more potent) of -0.299.

With TTGAAGTAGCTCTTTTTGGTGG, the sensor-assay potency score (higher = more potent) was -0.375.

TTGATCGAGAACGTGATCGACC yielded a sensor-assay potency score (higher = more potent) of -0.727.

Take TTGATCTTGACTTTGAGCGAGA: the sensor-assay potency score (higher = more potent) is -0.415.

Consider TAGATCTGCTTCGAGAATGTGA, for which the sensor-assay potency score (higher = more potent) was -0.00685.

Take TTAGATTTGCTCTTTGATCTAG: the sensor-assay potency score (higher = more potent) worked out at 0.289.

In turn, TTTGAGGTCTACTTCGAGGAGG displayed a sensor-assay potency score (higher = more potent) of -0.608.

TACTTCGTGACCGTCTTCTAGA displayed a sensor-assay potency score (higher = more potent) of -0.126.

The target in the next test is SRSF7. The test is described as above. The settings on record: shRNA.
TTGATCGTCGAGGAGATGCTGA displayed a sensor-assay potency score (higher = more potent) of -0.317.

As for TTGATCTTGACCTCGACGGGGA, the sensor-assay potency score (higher = more potent) is 0.107.

For the sequence TAGATCTTGATCGTCGAGGAGA, the sensor-assay potency score (higher = more potent) was -0.545.

Sequence TTCTGAGTGAAGCTGATCTTGA came in with a sensor-assay potency score (higher = more potent) of -0.735.

Regarding TTACCAACATACACCTTGGTTT, the sensor-assay potency score (higher = more potent) is -0.665.

Sequence TAGATCTTCTGAGTGAAGCTGA displayed a sensor-assay potency score (higher = more potent) of 0.474.

Regarding TAAAGGACCATAATAACTGAAA, the sensor-assay potency score (higher = more potent) is -1.16.

TATCAAAACGTGATCTCCGAGG registered a sensor-assay potency score (higher = more potent) of -0.606.

The sequence TAGACCTGGATCTTGATCTTGA yielded a sensor-assay potency score (higher = more potent) of -0.00181.

With TTTCTCGCAATCCATACAGTTC, the sensor-assay potency score (higher = more potent) is -1.

TTTCTAACTCTCCTTTGCCAGC returned a sensor-assay potency score (higher = more potent) of -1.58.

The sequence TGCATCTCTAGGATCTTCGAAT came in with a sensor-assay potency score (higher = more potent) of -1.39.

A further test has as its target SS18. The test is described as above. The settings on record: shRNA.
As to TATTGTAGCAAGGTATACCAAG, the sensor-assay potency score (higher = more potent) is -0.903.

As for TTGTCATCCAACATCTTCTGAA, the sensor-assay potency score (higher = more potent) was -0.31.

For the sequence TTGGTTAACTTGACCCATCATT, the sensor-assay potency score (higher = more potent) was -0.57.

Take TTATACACTGAATAAGATGGTT: the sensor-assay potency score (higher = more potent) was -0.124.

With ATTGTCATCCAACATCTTCTGA, the sensor-assay potency score (higher = more potent) is -0.704.

Sequence TATTGTATTGCTGAGAAGGAGG registered a sensor-assay potency score (higher = more potent) of -1.18.

For TTGTCATCTGATTCTGTACTGG, the sensor-assay potency score (higher = more potent) is -0.29.

On to TTGTGTGCAACATCTGCTGATA, for which the sensor-assay potency score (higher = more potent) is -0.703.

In the case of TTTATCTTTATAGCACACCATT, the sensor-assay potency score (higher = more potent) is -1.15.

With TTTGTGTGCAACATCTGCTGAT, the sensor-assay potency score (higher = more potent) is 0.199.

Consider TAGAATCTGCTATTGTAGCAAG, for which the sensor-assay potency score (higher = more potent) is -0.645.

For TTTCAGTCTGTAACAGTCCATT, the sensor-assay potency score (higher = more potent) is -0.917.
